Assay results from article PMC5540273 (PLoS ONE, 2017).

What was measured:
Settings in all cases: concentration: 1 μM, replicates: in singlicate; n = 1
CDK3 = system: CDK3
CDK4-cyclinD1 = system: CDK4-cyclinD1
CDK4-cyclinD3 = system: CDK4-cyclinD3
CDK4 = system: CDK4
CDK5 = system: CDK5
CDK7 = system: CDK7
CDK8 = system: CDK8
CDK9 = system: CDK9
CDKL1 = system: CDKL1
CDKL2 = system: CDKL2
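Note: KINOMEscan kinase panel screen.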

Row | SMILES | %Inh (CDK3) | %Inh (CDK4-cyclinD1) | %Inh (CDK4-cyclinD3) | %Inh (CDK4) | %Inh (CDK5) | %Inh (CDK7) | %Inh (CDK8) | %Inh (CDK9) | %Inh (CDKL1) | %Inh (CDKL2)
1 | Nc1nc(-c2ccccc2F)c(-c2ccnc3ccccc23)s1 [GW560459] | 0% | 11% | 0% | 32% | 0% | 0% | 39% | 0% | 0% | 26%
2 | Fc1cccc(CSc2nnc(-c3ccc4c(c3)CCO4)o2)c1 | 0% | 0% | 17% | 0% | 4% | 0% | 0% | 0% | 3% | 4%
3 | O=C(Nc1n[nH]c2nc(-c3ccccc3)c(Cl)cc12)C1CC1 [SB-734909] | 0% | 0% | 0% | 9% | 0% | 15% | 3% | 0% | 41% | 35%
4 | COC(=O)c1c(-c2ccccc2)c2cc(Br)ccc2c(=O)n1Cc1ccc(S(C)(=O)=O)cc1 | 0% | 0% | 5% | 0% | 15% | 29% | 0% | 3% | 0% | 0%
5 | CN1C(=O)C(Nc2ccccc2)=C(c2ccccc2)C1=O [SB-300079] | 12% | 9% | 0% | 11% | 5% | 6% | 13% | 1% | 4% | 13%
6 | CCCC(=O)Nc1n[nH]c2ncc(-c3cccc4ccccc34)cc12 [SB-642057] | 51% | 0% | 37% | 0% | 0% | 0% | 7% | 0% | 10% | 0%
7 | Cl.NS(=O)(=O)c1cccc(Nc2cc(-c3ccc(F)cc3)n[nH]2)c1 [GW824645] | 29% | 0% | 0% | 0% | 0% | 1% | 0% | 5% | 3% | 0%
8 | COc1ccc(CNC(=O)NC2CCN(c3ccnc(Nc4ccc(F)cc4)n3)C2)cc1 (stereo not shown) [GSK1379706] | 20% | 52% | 0% | 49% | 0% | 4% | 60% | 5% | 10% | 31%
9 | COc1ccc(Nc2nccc(N3CCC(NS(=O)(=O)c4ccc(NC(C)=O)cc4)C3)n2)cc1 (stereo not shown) [GSK1379729] | 20% | 8% | 0% | 13% | 12% | 0% | 35% | 0% | 0% | 14%
10 | Cl.c1ccc(Cn2cnc3cc(Nc4ncnc5ccccc45)ccc32)cc1 [GW272142] | 0% | 0% | 1% | 28% | 0% | 0% | 21% | 0% | 6% | 9%
11 | Cc1nnc(-c2ccc3ncn(-c4ccc(S(C)=O)cc4)c3c2)o1 (stereo not shown) | 4% | 0% | 0% | 0% | 13% | 0% | 16% | 7% | 20% | 0%
12 | Cc1cc(Nc2nc(-c3cccc(C)n3)nc3ccccc23)ccn1 [GW872411] | 0% | 0% | 0% | 0% | 0% | 0% | 0% | 0% | 17% | 0%
13 | Nc1ncnc2c1ncn2-c1ccc(Cl)cc1 [AH2635] | 0% | 0% | 0% | 42% | 0% | 0% | 33% | 0% | 0% | 6%
14 | Nc1ncnc2c1ncn2-c1cccc2ccccc12 [SKF-97184] | 0% | 0% | 0% | 13% | 0% | 22% | 38% | 1% | 33% | 0%
15 | CCC(=O)c1c(-c2ccccc2)c2cc(Cl)ccc2c(=O)n1Cc1cc(S(C)(=O)=O)n(CC(F)F)n1 | 0% | 0% | 0% | 0% | 0% | 0% | 0% | 2% | 0% | 0%
16 | FC(F)(F)c1ccc(-c2ncn(CCCN3CCOCC3)c2-c2ccncc2)cc1 [SB-217780] | 0% | 0% | 1% | 9% | 0% | 9% | 12% | 0% | 13% | 0%
17 | O=C(Nc1n[nH]c2nc(-c3ccccc3)c(Br)cc12)C1CC1 [SB-708998] | 0% | 0% | 0% | 10% | 10% | 1% | 0% | 0% | 0% | 30%

Row | SMILES | %Inh (CDK3) | %Inh (CDK4-cyclinD1) | %Inh (CDK4-cyclinD3) | %Inh (CDK4) | %Inh (CDK5) | %Inh (CDK7) | %Inh (CDK8) | %Inh (CDK9) | %Inh (CDKL1) | %Inh (CDKL2)
18 | Cc1c(Cn2c(C)nn3c(=O)cc(N4CCO[C@H](C)C4)nc23)cccc1C(F)(F)F [GSK2373690] | 18% | 0% | 0% | 0% | 0% | 0% | 13% | 0% | 3% | 24%
19 | Nc1ncnc2c1ncn2-c1cccc(F)c1 [SKF-97560] | 0% | 27% | 13% | 30% | 0% | 0% | 0% | 0% | 0% | 0%
20 | COc1cccc(C2=C(N(C)c3ccccc3)C(=O)NC2=O)c1 [SB-334865] | 12% | 2% | 8% | 0% | 0% | 0% | 6% | 39% | 0% | 23%
21 | O=C(Nc1n[nH]c2cc(-c3ccccc3F)ccc12)C1CC1 [SB-733371] | 7% | 0% | 0% | 0% | 0% | 0% | 0% | 0% | 11% | 79%
22 | Cc1nn2c(=O)cc(N3CCOCC3)nc2n1Cc1cccc(Cl)c1Cl [GSK2342769] | 16% | 0% | 0% | 0% | 0% | 0% | 0% | 0% | 0% | 19%
23 | COc1cc(Nc2nccc(N3CCC(NC(=O)C4COc5ccccc5O4)C3)n2)cc(OC)c1OC (stereo not shown) [GSK1379761] | 0% | 52% | 0% | 70% | 0% | 57% | 57% | 0% | 11% | 11%
24 | Cc1nnc(-c2ccc(C)c(-c3ccc(C(=O)O)cc3)c2)o1 [GW608005] | 0% | 0% | 0% | 29% | 0% | 0% | 21% | 0% | 0% | 6%
25 | CCn1c(-c2nonc2N)nc2ccccc21 [SB-693162/GW549034] | 48% | 0% | 46% | 13% | 12% | 20% | 0% | 0% | 8% | 0%
26 | COc1cccc(C2=C(Nc3cccc(C(=O)O)c3)C(=O)NC2=O)c1 [SB-390770] | 9% | 9% | 0% | 0% | 0% | 0% | 4% | 0% | 0% | 24%
27 | Cc1cccc(-c2cc(-c3c[nH]nc3-c3ccccn3)ccn2)c1 [GW679395] | 9% | 0% | 0% | 0% | 0% | 0% | 4% | 0% | 0% | 14%
28 | COc1cc2ncn(-c3cc(OCc4ccc(S(C)(=O)=O)cc4)c(C(N)=O)s3)c2cc1OC [GW869979] | 0% | 14% | 16% | 9% | 0% | 0% | 0% | 0% | 0% | 0%
29 | CCC(=O)c1c(-c2ccccc2)c2cc(Cl)ccc2c(=O)n1Cc1cc(S(C)(=O)=O)n(CCC(C)(C)O)n1 | 2% | 0% | 20% | 0% | 10% | 38% | 0% | 17% | 10% | 0%
30 | CCS(=O)(=O)c1ccc(OC)c(Nc2ncc(-c3ccc(F)cc3)o2)c1.Cl [GW591947] | 0% | 0% | 0% | 14% | 0% | 0% | 19% | 0% | 14% | 29%
31 | CCc1nc(-c2cccc(C)c2)c(-c2ccncc2)s1 | 8% | 6% | 0% | 0% | 3% | 0% | 0% | 7% | 33% | 4%
32 | Cc1ccccc1COc1cc(-n2cnc3cc(Cl)ccc32)sc1C(N)=O [GW813349] | 0% | 25% | 3% | 0% | 0% | 0% | 14% | 0% | 34% | 13%
33 | CCc1ccc(-c2ccc3c(c2)-c2nn(C)cc2S(=O)(=O)N3C)cc1 | 0% | 14% | 0% | 0% | 12% | 0% | 0% | 0% | 9% | 19%
34 | O=C(NCc1cccs1)c1cc(C(=O)c2c(Cl)cccc2Cl)c[nH]1 [GW823670] | 15% | 0% | 0% | 0% | 0% | 0% | 16% | 0% | 8% | 0%
